# Source: PubChem BioAssay (NCI)
# About 83,000 compounds went through this panel and 20% of them were active in at least one assay; those are over-represented in the sample as a whole.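 For each line, cells grew in 96-well plates with the test compound present at a single concentration for 48 hours.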 Unmarked numbers belong to inactive results. The source made the active and inactive calls. Rule for the calls: active = growth percent below 10; inactive = the rest.
# Experiments:
# Assay in all cases: NCI-60 one-dose screen, 48 h (100 = growth as untreated, 0 = no growth, -100 = all killed)
# Settings in all cases: 10 µM unless noted
# [1] = tested on: SR leukemia
# [2] = tested on: RPMI-8226 leukemia
# [3] = tested on: OVCAR-8 ovarian
# [4] = tested on: OVCAR-5 ovarian
# [5] = tested on: OVCAR-4 ovarian
# [6] = tested on: SK-OV-3 ovarian
# [7] = tested on: IGROV1 ovarian
# [8] = tested on: OVCAR-3 ovarian
# [9] = tested on: HS 578T breast
# [10] = tested on: NCI/ADR-RES ovarian
SMILES,growth [1],growth [2],growth [3],growth [4],growth [5],growth [6],growth [7],growth [8],growth [9],growth [10]
CCCCCCCCc1cc(Cl)c(O)c(Cl)c1,83.1%,98.3%,103%,101%,115%,101%,133%,101%,98.7%,103%
S=C(SSC(=S)N1CCOCC1)N1CCOCC1,31.4%,76.9%,96.8%,106%,65.7%,102%,29.1%,74.6%,97.7%,106%
CCCCCCC1N=C(N)N=C(N)N1c1cccc(Cl)c1 (stereo not given),31.5%,14%,35.7%,58.9%,43.9%,45.1%,58%,41.5%,55.2%,111%
CCOC(=O)C1(C)CCCC1N (stereo not given),90.1%,109%,106%,106%,99.2%,131%,104%,104%,98.5%,116%
CCOC(=O)c1cc(CC)sc1NC(=O)CC(C)=O,35.1%,37.4%,43%,96.7%,43.3%,84.6%,59.7%,65.3%,49.9%,40%
CCOc1ccc(C(C[N+](=O)[O-])Sc2ccccc2N)cc1 (stereo not given),4.9% (active),6.92% (active),53.5%,81.9%,83.1%,72.6%,-34.9% (active),32.2%,43.6%,72.6%
Oc1ccc(Nc2ccc3ccccc3c2)cc1,50.4%,58.6%,59.8%,71.5%,60.2%,89.3%,58.1%,69.8%,87.6%,41.8%
Cc1ccccc1N=C(N)Nc1ccccc1C (tested in a mixture with another compound),49.6%,46.6%,73.7%,91.6%,82.2%,98.5%,62.6%,78.8%,111%,79.3%
CCOC(=O)NC(/C=C/c1ccccc1)NC(=O)OCC,103%,101%,108%,108%,109%,90.3%,106%,107%,103%,109%
CC1(O)CCCCCC1,92.5%,102%,102%,105%,107%,93.9%,103%,103%,98.3%,102%
CN(C)c1ccc(/C=C/c2sc3ccc4ccccc4c3[n+]2C)cc1,-30.7% (active),-26.6% (active),-31.1% (active),-27.3% (active),-19.9% (active),-23.7% (active),-11.2% (active),-63% (active),-29.1% (active),34%
O=C1C=CC(=O)N1c1cccc2c1CCCC2,87.6%,100%,110%,103%,102%,99.5%,97.5%,106%,114%,112%
CCNc1nnnn1CC,108%,107%,113%,115%,110%,109%,115%,109%,102%,110%
OC(c1cc(-c2ccc(Cl)cc2)nc2c(Cl)cccc12)C1CCCCN1 (stereo not given),-39.4% (active),-17.3% (active),-75.2% (active),-70.9% (active),-85.6% (active),-73.4% (active),-73.7% (active),-95.1% (active),-47.6% (active),-70.3% (active)
C[n+]1ccccc1C[n+]1ccccc1,88.6%,108%,95.9%,113%,113%,109%,130%,123%,121%,113%
CC(C)Nc1ccc(Nc2ccc(NC(C)C)cc2)cc1,26.2%,17.8%,51.6%,96.3%,49.5%,53.2%,50.7%,31.6%,73.4%,95.5%
S=C1SCN(Cc2cccs2)CN1Cc1cccs1,59.3%,58%,104%,98.8%,94.4%,108%,106%,111%,91.1%,108%
Nc1ccc(C(=O)/C=C/c2ccccc2)cc1,46.9%,43%,102%,113%,105%,110%,90.4%,75.2%,106%,101%
CCC[CH2][Sn]1([CH2]CCC)[O]C2C(CO)OC(n3ccc(N)nc3=O)C2[O]1 (stereo not given),-30.5% (active),-28.7% (active),-44.7% (active),-41.9% (active),-53% (active),28.2%,-23% (active),-90.8% (active),-12.4% (active),24.8%
CCOc1ccc2c(c1)/C(=C\C=C\C1CC(C)C3CC(OCC)CCC3N1CC)CC(C)N2CC (stereo not given),-47.6% (active),-52.2% (active),6.8% (active),33.6%,15.4%,14.9%,32.4%,8.69% (active),63.6%,60.8%
CCCCCCCCCCCCSC(=N)N,-32.1% (active),-42.2% (active),-60.6% (active),37.4%,33.1%,79%,-15.2% (active),14.4%,92.1%,35.6%
Cc1cc(Br)c2nsnc2c1[N+](=O)[O-],19.2%,23.9%,52.8%,72.8%,47.7%,91.3%,27.4%,57%,47%,50.5%
Cc1onc(-c2ccccc2)c1C(=O)N/N=C/c1cc(Cl)cc(Cl)c1O,18.5%,39.6%,31.1%,58.1%,32.1%,47.6%,23.2%,25.2%,80%,17.1%
OC(c1cc2ccc(C(F)(F)F)cc2c2cc(C(F)(F)F)ccc12)C1CCCCN1 (stereo not given),-84.7% (active),-54.5% (active),-63.8% (active),-99% (active),-100% (active),-100% (active),-83.9% (active),-100% (active),-44.2% (active),-84.6% (active)
O=C1C=C(Cl)C(=O)c2ccccc21,94.7%,84.7%,91.6%,113%,92.5%,94.7%,92.3%,89.8%,111%,102%
CCCc1cc(=O)oc2c3c(c4c(c12)OC(C)(C)CC4)OC(C)[C@H](C)[C@@H]3O (stereo not given in full),45.8%,10.5%,81.7%,86%,83.9%,95.3%,12.7%,112%,74.7%,81.7%
Cc1cc(C)c([I+]c2c(C)cc(C)cc2C)c(C)c1,-49.1% (active),-8.17% (active),-60.3% (active),-7.26% (active),-44.8% (active),-26.4% (active),-47.6% (active),-44.9% (active),20.5%,78%
O=[N+]([O-])c1ccc([I+]c2ccccc2)cc1,17.7%,41.6%,-27.6% (active),-85.8% (active),-91% (active),50.2%,43.4%,-15.3% (active),1.04% (active),28.9%
CCN(CC)CC(O)c1cc(-c2ccc(Cl)cc2)nc2cc(Cl)ccc12 (stereo not given),-12.3% (active),34.4%,38%,14.2%,53.3%,60%,10.3%,56.8%,40.6%,29.8%
